About 79,000 compounds went through this panel and 15% of them were active in at least one assay; those are over-represented in the sample as a whole. A number with no mark means an inactive call. Calls of active or inactive are those of the source. Rule as the data show it: active = growth inhibition above about 70%; inactive = the rest.
Assays:
[1] = NCI Yeast Anticancer Drug Screen. Data for the rad50 strain (AID 155);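 also: 0% = growth of vehicle-only cultures of the same strain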; conditions: S. cerevisiae rad50 strain growth inhibition, stronger effect = higher value
Method in brief: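 Inhibition values express reduced yeast growth in compound-treated cultures relative to vehicle-treated controls.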

[2] = NCI Yeast Anticancer Drug Screen. Data for the mec2-1 strain (AID 157); conditions: S. cerevisiae mec2-1 strain, stronger effect = higher value
Method in brief: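 Compounds were applied to mec2-1 yeast cells. Their growth was then compared with that of vehicle-treated cultures to give growth inhibition.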

[3] = NCI Yeast Anticancer Drug Screen. Data for the sgs1 mgt1 strain (AID 161);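 also: 0% = growth of cultures given vehicle only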; conditions: S. cerevisiae sgs1 mgt1 strain, stronger effect = higher value
Method in brief: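 This yeast growth screen uses a strain with defined DNA-repair lesions; compound-treated growth is compared with vehicle-treated growth.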

[4] = NCI Yeast Anticancer Drug Screen. Data for the cln2 rad14 strain (AID 165);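 also: 0% = growth equal to vehicle treated cultures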; conditions: S. cerevisiae cln2 rad14 strain, stronger effect = higher value
Method in brief: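 Strain: cln2 rad14 yeast, altered in cell cycle control and DNA damage repair. Read-out: growth inhibition vs vehicle.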

[5] = NCI Yeast Anticancer Drug Screen. Data for the bub3 strain (AID 167); conditions: S. cerevisiae bub3 mutant strain, stronger effect = higher value
Method in brief: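 Steps: expose the mutant yeast strain to compound; grow alongside vehicle-treated cultures; measure growth; express inhibition against the vehicle cultures.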

[6] = NCI Yeast Anticancer Drug Screen. Data for the mlh1 rad18 strain (AID 175); conditions: S. cerevisiae mlh1 rad18 strain growth inhibition, stronger effect = higher value
Method in brief: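 A repair-deficient yeast strain is exposed to test compound, and growth is scored relative to vehicle-treated controls.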

[7] = at 5.0 µM (retest, dose inferred, filed as 0.5)
[8] = at 50.0 µM (retest, dose inferred, filed as 5.0)

Row | SMILES | growth inhibition [1, 7] | growth inhibition [1, 8] | growth inhibition ([1]; at 50.0 µM) | growth inhibition [2, 7] | growth inhibition [2, 8] | growth inhibition ([2]; at 50.0 µM) | growth inhibition [3, 7] | growth inhibition [3, 8] | growth inhibition ([3]; at 50.0 µM) | growth inhibition [4, 7] | growth inhibition [4, 8] | growth inhibition ([4]; at 50.0 µM) | growth inhibition [5, 7] | growth inhibition [5, 8] | growth inhibition ([5]; at 50.0 µM) | growth inhibition [6, 7] | growth inhibition [6, 8] | growth inhibition ([6]; at 50.0 µM)
1 | CC1(C)CC2(c3ccccc3)CC(c3ccccc3)C1C(C(=O)O)C2C(=O)O (configuration not stated) | 28% | 99% (active) | 99.2% (active) | 27% | 99% (active) | 99.3% (active) | 10% | 99% (active) | 99.2% (active) | 7% | 99% (active) | 98.8% (active) | 35% | 96% (active) | 98.5% (active) | 17% | 99% (active) | 99.2% (active)
2 | OCC1N2CCC(CC2)C1(O)O (configuration not stated) | -2% | 5% | -11.8% | 2% | -3% | -6.9% | -3% | 1% | 0.1% | 2% | 2% | -16.1% | 1% | -4% | 34.5% | -2% | -4% | -12.7%
3 | N#CC(C#N)=Cc1c(O)ccc2ccccc12 | 15% | 76% (active) | 78.5% (active) | -2% | 45% | 51.3% | 2% | 32% | 66% | 18% | 48% | 61.2% | 10% | 62% | 68% | 19% | 81% (active) | 81.5% (active)
4 | S=P(OC1CC2CCC1C2)(c1ccccc1)c1ccccc1 (configuration not stated) | 83% (active) | 98% (active) | -15.2% | 90% (active) | 99% (active) | 4.1% | 86% (active) | 97% (active) | -0.75% | 87% (active) | 98% (active) | 30.4% | 88% (active) | 97% (active) | -10.6% | 91% (active) | 99% (active) | 1.2%
5 | S=c1[nH]c2ccccc2s1.[Pb] | -11% | 16% | 93.7% (active) | -1% | 6% | 94.8% (active) | 0% | 8% | 95.5% (active) | -10% | -11% | 64.2% | -4% | -7% | 94% (active) | -5% | -8% | 90.9% (active)
6 | CC(=O)NNc1ccccc1 | 6% | 44% | 62.5% | 2% | 52% | 66.2% | 9% | 53% | 68.3% | 2% | 65% | 40% | 7% | 89% (active) | 87% (active) | 14% | 84% (active) | 90.7% (active)
7 | CCC1CN1P(=O)(Oc1ccccc1)N1CC1CC (configuration not stated) | -2% | 15% | -5.7% | -1% | -42% | -17.2% | -1% | 2% | -14.8% | -11% | -7% | -16.4% | 7% | 52% | 57.5% | -2% | 6% | -20%
8 | C[C@]12CCC(O)CC1=CC[C@@H]1[C@@H]2CC[C@]2(C)C(=O)[C@H](n3ccnc3)C[C@@H]12 (some centres not stated) | 21% | 54% | 41.9% | 12% | 46% | 58% | 18% | 62% | 52.2% | 29% | 51% | 38.2% | 20% | 56% | 38.9% | 19% | 51% | 75.6% (active)
9 | O=[N+]([O-])c1cccc(SC(Cl)(Cl)Cl)c1 | 8% | 97% (active) | 99.5% (active) | 40% | 99% (active) | 99.5% (active) | 31% | 99% (active) | 99.1% (active) | -11% | 96% (active) | 97.1% (active) | -1% | 99% (active) | 99.2% (active) | 45% | 99% (active) | 99.3% (active)
